Results taken from PubChem BioAssay (Tox21).
Results filed as inconclusive are left out. Calls of active or inactive are those of the source. Unless noted, calls follow the shape of the dose curve; as a rule, active = well fitted curve in the direction sought with a large enough effect in the repeat runs; inconclusive = weak or mixed curves; inactive = no such curve, though single readings can be large; an effect the other way counts as inactive or inconclusive.

How the values were obtained:
[1] = qHTS assay to identify small molecule antagonists of the sonic hedgehog signaling (Shh) pathway (AID 1259369; calls by dose curve; also: nearly all actives have a fitted effect of over 45% in size; also: potency is read from the fitted curve at half-maximal effect)
How it was run: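 Conditioned medium drives Shh signalling in 3T3Gli1-Luc cells; compounds in DMSO co-applied, 24hr at 37 C, then luciferase luminescence.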

[2] = molecular target: Estrogen receptor beta (Homo sapiens) (UniProt Q92731); assay: qHTS assay to identify small molecule agonists of the estrogen receptor beta (ER-beta) signaling pathway (AID 1259377; active = well fitted activation curve with a large enough effect in the signal ratio in the repeat runs, not every such curve was filed as active; the % refers to the signal ratio)
How it was run: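 Beta-lactamase reporter readout: fluorescence of LiveBLAzer B/G FRET substrate after 2 h at room temperature, following 16 h compound treatment of ER-beta-UAS-bla HEK293T cells at 37C in 2% charcoal-stripped FBS medium.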

[3] = molecular target: Estrogen receptor beta (Homo sapiens) (UniProt Q92731); assay: qHTS assay to identify small molecule antagonists of the estrogen receptor beta (ER-beta) signaling pathway (AID 1259378; active = well fitted inhibition curve with a large enough effect in the signal ratio in the repeat runs, not every such curve was filed as active; the % refers to the signal ratio; also: potency is read from the fitted curve at half-maximal effect)
How it was run: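 ER-beta-UAS-bla HEK293T (GripTite) cells in 2% charcoal-stripped FBS medium were preincubated 6 hr at 37C, dosed with compound, then stimulated with 1 nM E2 (final) for 16 hr; beta-lactamase reporter read by B/G FRET fluorescence after 2 hr substrate loading.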

[4] = qHTS assay to identify small molecule agonists of the androgen receptor (AR) signaling pathway in the presence of an antagonist - cell viability counter screen (AID 1259379); also: nearly all actives have a fitted effect of over 25% in size; also: potency is read from the fitted curve at half-maximal effect
How it was run: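 A CellTiter-Fluor read-out measured viability of MDA-kb2 reporter cells (MMTV promoter with AR and GR response elements). Treatment: nilutamide 3.0uM final with compounds at 15 concentrations, 16 hr, 37C, 0% CO2.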

[5] = qHTS assay to identify small molecule agonists of the estrogen receptor beta (ER-beta) signaling pathway - cell viability counter screen (AID 1259380); also: nearly all actives have a fitted effect of over 30% in size; also: potency is read from the fitted curve at half-maximal effect
How it was run: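 Cells used were ER-beta-UAS-bla HEK293T in medium with 2% charcoal-stripped FBS. They were treated for 16 hr at 37C. Viability came from CellTiter-Glo luminescence.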

[6] = qHTS assay to identify small molecule antagonists of the estrogen receptor beta (ER-beta) signaling pathway - cell viability counter screen (AID 1259382); also: series mostly up to about 92 µM; nearly all actives have a fitted effect of over 55% in size
How it was run: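 Agonist-stimulated (1nM E2) ER-beta-UAS-bla HEK293T cells are incubated with library compounds for 16 hr at 37C. Cell viability is then assessed in the reporter-assay wells by adding CellTiter-Glo and reading luminescence after 30 min.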

[7] = qHTS assay to identify small molecule agonists or antagonists of the thyroid stimulating hormone receptor (TSHR) signaling pathway - wild type cell line counter screen (AID 1259384; calls by dose curve; also: potency is read from the fitted curve at half-maximal effect)
How it was run: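 Wild-type HEK293 cells were plated 18 h at 37 C/5% CO2, pin-dosed with compound plus Ro20-1724 medium, held 30 min at room temperature, then given cAMP-d2 and anti-cAMP-cryptate; fluorescence was read after 1 h. Fifteen concentrations, triplicate.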

[8] = molecular target: Thyrotropin receptor (Homo sapiens) (UniProt P16473); assay: qHTS assay to identify small molecule antagonists of the thyroid stimulating hormone receptor (TSHR) signaling pathway (AID 1259385; calls by dose curve; also: nearly all actives have a fitted effect of over 20% in size)
How it was run: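 TSHR-HEK293 cells were plated and held 18 h at 37C/5% CO2, then given compound plus Ro20-1724 and stimulated with TSH at 1.5 ng/mL final. After 30 min at room temperature, cAMP was detected with cAMP-d2/anti-cAMP-cryptate (1 h) by fluorescence.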

[9] = qHTS assay to identify small molecule agonists of the estrogen receptor alpha (ER-alpha) signaling pathway in the presence of an antagonist - cell viability counter screen (AID 1259386);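 also: cells exposed to compounds for 22 h at 37 °C before the viability read; nearly all actives have a fitted effect of over 30% in size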; also: potency is read from the fitted curve at half-maximal effect
How it was run: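 ICI-182,780 at 10.0nM final accompanies the compound titration (15 concentrations, 22hr, 37C) on VM7Luc4E2 cells. The CellTiter-Fluor fluorescence readout runs in the same wells as the luciferase assay.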

[10] = molecular target: Progesterone receptor (Homo sapiens) (UniProt P06401); assay: qHTS assay to identify small molecule agonists of the progesterone receptor (PR) signaling pathway (AID 1346784; calls by dose curve; also: nearly all actives have a fitted effect of over 30% in size)
How it was run: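 HEK 293T PR-UAS-bla reporter cells, 2% charcoal-stripped FBS; 6 hr settle at 37C/5% CO2, compound (DMSO) 16 hr, LiveBLAzer B/G FRET substrate 2 hr RT, fluorescence intensity read.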

[11] = qHTS assay to identify small molecule antagonists of the progesterone receptor (PR) signaling pathway - cell viability counter screen (AID 1346798); also: nearly all actives have a fitted effect of over 50% in size; also: potency is read from the fitted curve at half-maximal effect
How it was run: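 Luminescence readout (CellTiter-Glo, 30 min, RT) of viability in PR-UAS-bla HEK293T cells exposed to compound and R5020 agonist for 16 hr at 37C, 5% CO2; run in the same wells as the beta-lactamase reporter read.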

[12] = qHTS assay to identify small molecule agonists of the progesterone receptor (PR) signaling pathway - cell viability counter screen (AID 1346799; calls by dose curve; also: nearly all actives have a fitted effect of over 45% in size; also: potency is read from the fitted curve at half-maximal effect)
How it was run: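 HEK293T PR-UAS-bla, 3,000 cells/well, 2% charcoal-stripped FBS; 6 h settle, compound 16 h at 37C/5% CO2; LiveBLAzer 2 h RT, then CellTiter-Glo 30 min RT, luminescence read.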

[13] = qHTS assay to identify small molecule antagonists of the TGF-beta/Smad signaling pathway - cell viability counter screen (AID 1346824); also: nearly all actives have a fitted effect of over 50% in size
How it was run: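 SBE-bla HEK 293T cells were plated overnight at 37 C, then given compounds in DMSO plus TGF-beta1 (added as 0.25 ng/mL solution) for 5 hr. After the bla read, CellTiter-Glo was added to the same wells and luminescence read after 30 min at room temperature.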

[14] = qHTS assay to identify small molecule agonists of the TGF-beta/Smad signaling pathway - cell viability counter screen (AID 1346829); also: top concentration of the series differs between compounds; nearly all actives have a fitted effect of over 45% in size
How it was run: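 Here the cytotoxicity of library compounds is measured in SBE-bla HEK 293T cells treated for 5 hr, using CellTiter-Glo added to wells already read for the beta-lactamase reporter.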

[15] = qHTS assay to identify small molecule agonists of the TGF-beta/Smad signaling pathway (AID 1346859; active = well fitted activation curve with a large enough effect in the signal ratio in the repeat runs, not every such curve was filed as active; the % refers to the signal ratio; also: series mostly up to about 77 µM)
How it was run: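 Read-out: fluorescence at 460 and 530 nm (405 nm excitation) after a 2 hr room-temperature incubation with beta-lactamase FRET substrate. SBE-bla HEK 293T cells had been treated with test compounds for 5 hr at 37 C.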

[16] = molecular target: Thyrotropin-releasing hormone receptor (Homo sapiens) (UniProt P34981); assay: qHTS assay to identify small molecule antagonists of the thyrotropin-releasing hormone receptor (TRHR) signaling pathway (AID 1346877; active = well fitted inhibition curve with a large enough effect in the repeat runs, not every such curve was filed as active; also: series mostly up to about 51 µM)
How it was run: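 Screening used HEK293 cells engineered with TRHR, with a brief 5 min room-temperature compound exposure preceding addition of TRH to 1 nM. The read-out was kinetic calcium-dye fluorescence, concentration-response from 15 doses in triplicate.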

[17] = molecular target: Thyrotropin-releasing hormone receptor (Homo sapiens) (UniProt P34981); assay: qHTS assay to identify small molecule agonists of the thyrotropin-releasing hormone receptor (TRHR) signaling pathway (AID 1346891; calls by dose curve;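 also: HEK293 cells expressing TRHR with calcium dye readout; series mostly up to about 58 µM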)
How it was run: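 HEK293/TRHR cells, 1500 per well, 18 h 37 °C; Ca dye 2 h 37 °C; pin-tool compound addition (agonist mode); kinetic fluorescence 3 min, 1 s reads; 15 concentrations, triplicate.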

[18] = molecular target: Estrogen receptor (Homo sapiens) (UniProt P03372); assay: qHTS assay to identify small molecule agonists of the estrogen receptor alpha (ER-alpha) signaling pathway in the presence of an antagonist (AID 1259383; calls by dose curve; also: top concentration of the series differs between compounds; nearly all actives have a fitted effect of over 15% in size)
How it was run: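 Using VM7Luc4E2 cells seeded 24hr before treatment, antagonist ICI-182,780 (10.0nM final) was added, followed by compounds at 15 concentrations. Plates incubated 22hr; ONE-Glo luminescence quantified reporter activity.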

[19] = molecular target: Progesterone receptor (Homo sapiens) (UniProt P06401); assay: qHTS assay to identify small molecule antagonists of the progesterone receptor (PR) signaling pathway (AID 1346795; active = well fitted inhibition curve with a large enough effect in the signal ratio in the repeat runs, not every such curve was filed as active; the % refers to the signal ratio)
How it was run: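 Beta-lactamase reporter, HEK293T PR-UAS-bla line; 2% charcoal-stripped FBS; 6 hr pre-incubation, 37C/5% CO2. Compound + R5020 1 nM final, 16 hr. LiveBLAzer B/G FRET substrate, 2 hr RT; fluorescence intensity read.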

[20] = molecular target: Androgen receptor (Homo sapiens) (UniProt P10275); assay: qHTS assay to identify small molecule agonists of the androgen receptor (AR) signaling pathway in the presence of an antagonist (AID 1259381; calls by dose curve; also: nearly all actives have a fitted effect of over 15% in size)
How it was run: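 Using human MDA-kb2 cells with an MMTV promoter–luciferase construct (AR and GR response elements), agonist activity is scored under 3.0uM nilutamide (final) co-treatment; 16hr incubation, 37C, luminescence readout via ONE-Glo.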

Measured: Potency

Chain of Estrogen receptor beta (Homo sapiens) (Q92731 whole entry, looked up): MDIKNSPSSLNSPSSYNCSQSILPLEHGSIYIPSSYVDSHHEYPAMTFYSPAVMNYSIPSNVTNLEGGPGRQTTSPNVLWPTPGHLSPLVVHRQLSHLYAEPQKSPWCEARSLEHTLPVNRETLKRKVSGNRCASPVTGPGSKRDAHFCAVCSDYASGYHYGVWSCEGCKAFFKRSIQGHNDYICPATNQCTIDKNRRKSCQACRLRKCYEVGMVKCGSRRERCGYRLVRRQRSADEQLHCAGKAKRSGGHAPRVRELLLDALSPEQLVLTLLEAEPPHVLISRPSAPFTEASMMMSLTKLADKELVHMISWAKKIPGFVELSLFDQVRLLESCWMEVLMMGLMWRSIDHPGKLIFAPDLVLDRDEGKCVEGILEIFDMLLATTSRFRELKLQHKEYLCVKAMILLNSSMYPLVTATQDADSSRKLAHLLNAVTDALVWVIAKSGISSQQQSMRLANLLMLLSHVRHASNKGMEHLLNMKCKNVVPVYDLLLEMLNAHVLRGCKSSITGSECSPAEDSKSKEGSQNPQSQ
Chain of Estrogen receptor (Homo sapiens) (P03372 whole entry, looked up): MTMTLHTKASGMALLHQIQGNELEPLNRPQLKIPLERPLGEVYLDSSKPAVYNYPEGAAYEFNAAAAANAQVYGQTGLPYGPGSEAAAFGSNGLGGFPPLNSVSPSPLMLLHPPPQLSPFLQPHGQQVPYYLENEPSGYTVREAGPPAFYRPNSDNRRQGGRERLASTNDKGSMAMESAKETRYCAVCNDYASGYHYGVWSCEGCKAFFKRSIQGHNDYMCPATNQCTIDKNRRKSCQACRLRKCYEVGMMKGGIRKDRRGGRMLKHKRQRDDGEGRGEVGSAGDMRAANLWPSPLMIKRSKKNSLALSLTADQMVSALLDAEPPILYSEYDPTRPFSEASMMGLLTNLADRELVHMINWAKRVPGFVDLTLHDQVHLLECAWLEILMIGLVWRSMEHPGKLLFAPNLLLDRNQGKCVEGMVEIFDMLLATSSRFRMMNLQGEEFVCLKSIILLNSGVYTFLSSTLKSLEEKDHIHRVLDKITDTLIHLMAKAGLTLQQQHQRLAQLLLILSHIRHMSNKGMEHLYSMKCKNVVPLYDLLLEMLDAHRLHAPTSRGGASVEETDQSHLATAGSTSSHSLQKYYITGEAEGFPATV
Chain of Progesterone receptor (Homo sapiens) (P06401 whole entry, looked up): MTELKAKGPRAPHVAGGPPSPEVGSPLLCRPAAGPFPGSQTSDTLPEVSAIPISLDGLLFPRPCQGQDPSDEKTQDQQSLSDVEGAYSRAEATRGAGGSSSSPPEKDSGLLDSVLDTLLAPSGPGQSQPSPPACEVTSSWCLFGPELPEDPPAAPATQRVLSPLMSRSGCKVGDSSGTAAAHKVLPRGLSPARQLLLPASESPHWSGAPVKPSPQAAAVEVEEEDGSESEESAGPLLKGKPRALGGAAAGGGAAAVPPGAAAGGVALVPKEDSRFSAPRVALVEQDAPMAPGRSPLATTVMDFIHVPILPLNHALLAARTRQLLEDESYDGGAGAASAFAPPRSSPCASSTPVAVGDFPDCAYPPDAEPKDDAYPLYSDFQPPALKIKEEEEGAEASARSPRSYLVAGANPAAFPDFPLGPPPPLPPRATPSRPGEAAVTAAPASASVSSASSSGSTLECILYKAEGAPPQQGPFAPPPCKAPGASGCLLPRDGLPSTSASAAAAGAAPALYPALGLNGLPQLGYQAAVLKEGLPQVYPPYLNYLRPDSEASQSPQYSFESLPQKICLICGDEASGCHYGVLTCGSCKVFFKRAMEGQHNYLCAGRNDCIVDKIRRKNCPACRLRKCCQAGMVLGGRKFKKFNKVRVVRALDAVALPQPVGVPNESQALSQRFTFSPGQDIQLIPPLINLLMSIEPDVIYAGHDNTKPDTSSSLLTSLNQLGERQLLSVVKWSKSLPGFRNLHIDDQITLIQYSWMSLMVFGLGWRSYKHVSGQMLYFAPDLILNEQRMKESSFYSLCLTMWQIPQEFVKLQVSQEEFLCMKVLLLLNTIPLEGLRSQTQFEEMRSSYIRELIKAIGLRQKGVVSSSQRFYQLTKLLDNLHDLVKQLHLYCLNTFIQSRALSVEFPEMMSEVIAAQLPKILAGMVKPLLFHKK
Chain of Thyrotropin receptor (Homo sapiens) (P16473 whole entry, looked up): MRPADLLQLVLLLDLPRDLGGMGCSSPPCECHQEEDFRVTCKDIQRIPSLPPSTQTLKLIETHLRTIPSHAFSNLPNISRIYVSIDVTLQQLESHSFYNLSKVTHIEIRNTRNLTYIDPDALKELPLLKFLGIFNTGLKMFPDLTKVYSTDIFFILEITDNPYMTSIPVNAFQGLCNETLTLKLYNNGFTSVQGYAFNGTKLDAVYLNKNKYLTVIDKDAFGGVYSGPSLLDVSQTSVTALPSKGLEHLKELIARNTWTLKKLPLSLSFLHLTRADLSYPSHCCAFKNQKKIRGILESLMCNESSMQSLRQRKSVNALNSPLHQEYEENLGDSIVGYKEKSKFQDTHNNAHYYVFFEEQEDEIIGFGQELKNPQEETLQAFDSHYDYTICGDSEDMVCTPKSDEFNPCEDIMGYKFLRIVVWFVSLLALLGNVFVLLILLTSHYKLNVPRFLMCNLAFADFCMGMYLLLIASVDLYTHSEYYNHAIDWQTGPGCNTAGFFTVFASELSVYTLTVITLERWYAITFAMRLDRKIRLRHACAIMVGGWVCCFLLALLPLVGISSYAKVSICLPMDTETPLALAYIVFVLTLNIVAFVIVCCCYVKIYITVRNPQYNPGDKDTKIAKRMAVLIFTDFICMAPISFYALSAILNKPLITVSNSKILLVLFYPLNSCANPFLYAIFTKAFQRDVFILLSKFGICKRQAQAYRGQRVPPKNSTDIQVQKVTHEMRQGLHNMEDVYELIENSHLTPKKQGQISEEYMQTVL
Chain of Thyrotropin-releasing hormone receptor (Homo sapiens) (P34981 whole entry, looked up): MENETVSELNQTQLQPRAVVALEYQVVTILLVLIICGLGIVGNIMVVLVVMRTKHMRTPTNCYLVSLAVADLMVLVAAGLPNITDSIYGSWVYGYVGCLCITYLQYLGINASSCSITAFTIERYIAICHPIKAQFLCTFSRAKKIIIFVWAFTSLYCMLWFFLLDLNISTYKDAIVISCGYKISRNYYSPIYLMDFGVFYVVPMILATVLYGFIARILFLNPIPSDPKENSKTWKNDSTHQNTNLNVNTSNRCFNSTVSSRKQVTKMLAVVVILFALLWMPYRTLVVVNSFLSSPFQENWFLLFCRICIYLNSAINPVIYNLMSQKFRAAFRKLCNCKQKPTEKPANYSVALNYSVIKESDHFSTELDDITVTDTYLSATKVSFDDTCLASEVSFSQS
Chain of Androgen receptor (Homo sapiens) (P10275 whole entry, looked up): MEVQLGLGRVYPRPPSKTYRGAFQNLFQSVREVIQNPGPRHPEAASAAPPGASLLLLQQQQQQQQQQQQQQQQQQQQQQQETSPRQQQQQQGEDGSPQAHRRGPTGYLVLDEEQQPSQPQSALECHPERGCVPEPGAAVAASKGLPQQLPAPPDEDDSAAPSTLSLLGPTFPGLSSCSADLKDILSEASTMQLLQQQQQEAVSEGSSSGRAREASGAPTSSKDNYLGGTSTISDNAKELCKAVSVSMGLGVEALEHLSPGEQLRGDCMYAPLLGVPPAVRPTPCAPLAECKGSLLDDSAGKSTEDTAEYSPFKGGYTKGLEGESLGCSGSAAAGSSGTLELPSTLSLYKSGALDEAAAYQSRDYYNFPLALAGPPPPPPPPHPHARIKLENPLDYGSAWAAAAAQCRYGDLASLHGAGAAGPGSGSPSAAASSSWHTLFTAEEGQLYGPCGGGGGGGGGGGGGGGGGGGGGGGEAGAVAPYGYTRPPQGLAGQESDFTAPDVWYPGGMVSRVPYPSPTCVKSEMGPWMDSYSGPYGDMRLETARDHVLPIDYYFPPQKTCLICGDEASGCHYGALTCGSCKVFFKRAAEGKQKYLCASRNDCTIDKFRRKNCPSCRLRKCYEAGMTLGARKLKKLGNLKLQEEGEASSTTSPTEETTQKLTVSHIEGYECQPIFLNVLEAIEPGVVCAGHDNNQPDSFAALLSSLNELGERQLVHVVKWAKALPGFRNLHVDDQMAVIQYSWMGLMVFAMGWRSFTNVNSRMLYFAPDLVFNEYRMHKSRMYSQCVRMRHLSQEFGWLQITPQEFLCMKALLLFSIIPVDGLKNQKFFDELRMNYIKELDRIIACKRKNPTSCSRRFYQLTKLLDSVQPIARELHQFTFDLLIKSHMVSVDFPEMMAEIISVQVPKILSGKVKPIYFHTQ

CCCCO
not listed: [16] | [17] | [18] | [19] | [20]
inactive: all other assays above

Cc1cccc(C)c1NC(=O)CN(CC(=O)O)CC(=O)O
not listed: [12] | [15] | [18] | [19] | [20]
inactive: all other assays above

OCc1cc(C(O)CNCCCCCCOCCCCc2ccccc2)ccc1O (stereo not drawn)
active: [1] 6.68 µM | [3] 16.8 µM | [4] 26.6 µM | [5] 21.1 µM | [7] 0.0009 µM
not listed: [6] | [9] | [19] | [20]
inactive: all other assays above

CCn1cc(C(=O)O)c(=O)c2cnc(N3CCNCC3)nc21
not listed: [7] | [8] | [18] | [20]
inactive: all other assays above

C#CCN(C)CCCOc1ccc(Cl)cc1Cl
not listed: [5] | [7] | [8] | [13] | [14] | [19] | [20]
inactive: all other assays above

C=CCOC(=O)CCC1CCCCC1
not listed: [18] | [20]
inactive: all other assays above

CC(C)(CO)[N+](=O)[O-]
not listed: [7] | [8] | [18] | [20]
inactive: all other assays above

CCC(C)c1cc(C(C)(C)C)c(O)c(C(C)(C)C)c1 (stereo not drawn)
not listed: [18] | [19] | [20]
inactive: all other assays above

O=C1OC(=O)C2C3C=CC(C3)C12 (stereo not drawn)
not listed: [12] | [18] | [20]
inactive: all other assays above

CC(C)(COC(=O)c1ccccc1)COC(=O)c1ccccc1
not listed: [12] | [18] | [19] | [20]
inactive: all other assays above

OC(CN1CCC(Cc2ccc(F)cc2)CC1)c1ccc(Cl)cc1 (stereo not drawn)
active: [1] 23.7 µM
not listed: [4] | [7] | [8] | [10] | [15] | [18] | [19]
inactive: all other assays above

CC1OC(=O)C(C)OC1=O (stereo not drawn)
not listed: [5] | [10] | [15] | [19] | [20]
inactive: all other assays above

COc1ccc(C)cc1[N+](=O)[O-]
not listed: [8] | [18] | [19] | [20]
inactive: all other assays above

CCC(C)(C)CC
not listed: [7] | [8] | [9] | [16] | [17] | [18] | [20]
inactive: all other assays above

CCN(CC)c1ccc(C(=C2C=CC(=[N+](CC)CC)C=C2)c2cc(S(=O)(=O)O)ccc2S(=O)(=O)[O-])cc1
active: [1] 2.66 µM | [4] 26.6 µM | [9] 23.7 µM
not listed: [5] | [7] | [8] | [13] | [14] | [18]
inactive: all other assays above

CNCCCCOc1ccccc1Cc1ccccc1
active: [1] 10.6 µM | [3] 11.9 µM | [5] 11.9 µM | [11] 6.68 µM | [12] 6.68 µM
inactive: [2] | [18] | [7] | [10] | [13] | [15] | [16] | [17]
